In the supplement of paper PMC10338343:
± gives the standard deviation.

Columns and labels:
[1] = test system: MILI (PIWIL2) piRISC loaded with piRNA #1 (26 nt); assay: pre-steady-state target cleavage rate (min^-1); guide: piRNA #1 5'p-UGAGGUAGUAGGUUGUAUAGUAUCCA; higher = faster piRNA-guided slicing of the target; conditions: auxiliary factor: 500 nM mouse GTSF1;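 note: 1 nM active piRISC with 0.1 nM target library at 33 °C single turnover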
How it was run: (§1)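 A burst-and-steady-state fit was used to obtain the pre-steady-state cleavage rate. The input data were sequencing reads of uncleaved targets, normalised to depth and to weakly complementary targets, from a […] transcribed, DNA-blocked target RNA library mixed with 1 nM active affinity-purified piRISC holding one synthetic guide, with or without 500 nM GTSF1 partner protein, in HEPES–potassium acetate buffer at 33 °C for 0–8 or 0–960 min. Three trials were pooled and k3 was capped at 0.0001 min^-1.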

[2] = test system: EfPiwi piRISC loaded with piRNA #1 (26 nt); assay: pre-steady-state target cleavage rate (min^-1); auxiliary factor: 500 nM Ephydatia muelleri Gtsf1; guide: piRNA #1 5'p-UGAGGUAGUAGGUUGUAUAGUAUCCA; MIWI and MILI are mouse PIWI proteins and EfPiwi is from a freshwater sponge; tags in brackets are library labels; higher = faster piRNA-guided slicing of the target
How it was run: as §1

Sequence	pre-steady-state target cleavage rate [1]	pre-steady-state target cleavage rate [2]
GGAGACCAUACUAUACAAGCUAGUACCUCA	0.0775 ± 0.016	0.0032 ± 0.0027
GGAGUCGAUACUAUACAUCCUACUACCUCA	0.313 ± 0.017	0.0165 ± 0.007
GGAGAGGAUACUUUACAACCUACUAGCUCA	0.0731 ± 0.013	0.00183 ± 0.0016
GGAGAGGAUACUAUACUUCCUACUACCUCA	0.19 ± 0.015	0.00555 ± 0.0051
GGAGACGAUACUAUACAACCUACGACCUCA	0.146 ± 0.019	0.00449 ± 0.0018
GGAGACGAUACAAUACAACCUUCUACCUCA	0.0137 ± 0.0038	0.00327 ± 0.0022
GGAGAGGAUACUAUACAACCUACUACCACA	0.171 ± 0.017	0.00641 ± 0.0021
GGAGACGAUACAAAACAACCUACUACCUCA	0.149 ± 0.018	0.00359 ± 0.0033
GGAGACCUAACUAUACAAGCUAGUACCUCA	0.0871 ± 0.019	0.00423 ± 0.0037
GGAGACGAUACUAUACAAGCUAGUACCUCA	0.105 ± 0.028	0.00387 ± 0.002
GGAGACCUUAGCUAUACAACCUACUACCUCA	0.112 ± 0.015	0.0684 ± 0.027
GGAGAGGAUACUAAACAACCUUCUACCUCA	0.0108 ± 0.0026	0.00394 ± 0.0023
GGAGUGGAUACUAUACAACGUACUACCUGA	0.0131 ± 0.0034	0.00457 ± 0.0015
GGAGACCUUACUAUACAACCUACUACCGUCA	0.132 ± 0.02	0.0112 ± 0.0047
GGAGUGCAUACAAUACAACCUACUACCUCA	0.186 ± 0.013	0.0102 ± 0.0044
GGAGACCUAACUAUACAACCUACUACCUGCA	0.149 ± 0.034	0.0711 ± 0.039
GGAGACCAUACUAUACAACCUACAACGUCA	0.0302 ± 0.012	0.00373 ± 0.0033
GGAGACGAUACGUAUACAACCUACUACCUCA	0.107 ± 0.013	0.00952 ± 0.0048
GGAGAGGAUACUAAACAACCUACUAGCUCA	0.0547 ± 0.012	0.00242 ± 0.0017
GGAGACGAUACUAUACAACCUACUACCUACA	0.178 ± 0.013	0.00797 ± 0.0032
GGAGACGAUACUAUACAACCAACUACCUCA	0.00952 ± 0.004	0.00552 ± 0.0017
GGAGUCGAUACUAUACAACCUACUAGCUCA	0.0244 ± 0.0057	0.00304 ± 0.0019
GGAGACCUAACGAUACAACCUACUACCUCA	0.257 ± 0.053	0.0136 ± 0.0071
GGAGACGAUACUAUUCAACCUAGUACCUCA	0.0492 ± 0.01	0.0035 ± 0.0018
GGAGACCUAACUAUACAACCUACUAUCUCA	0.0721 ± 0.017	0.0057 ± 0.003
GGAGACCAUACUAUACAACCUACUACCUCA [g2:g23:cont:t1A]	0.178 ± 0.023	0.0141 ± 0.0046
GGAGACCAUACUAUACAACCAUACUACCUCA	0.0045 ± 0.0036	0.00431 ± 0.003

Sequence	pre-steady-state target cleavage rate [1]	pre-steady-state target cleavage rate [2]
GGAGACGAUACUAUACAACCAAGUACCUCA	0.00441 ± 0.0027	0.00215 ± 0.0019
GGAGACCUUACUAUACAACCUGCUACCUCA	0.0466 ± 0.0081	0.0174 ± 0.0079
GGAGACCUAUCUAUACAACCUGCUACCUCA	0.0162 ± 0.0048	0.00697 ± 0.0045
GGAGACCAUACUAUACAACCUACUACCCUCA	0.22 ± 0.024	0.00445 ± 0.0021
GGAGUCGAUUCUAUACAACCUACUACCUCA	0.182 ± 0.01	0.00723 ± 0.0043
GGAGACCUUACUAUACAACCUACUAGCCUCA	0.181 ± 0.018	0.00471 ± 0.0044
GGAGAGGUAACUAUACAACCUACUACCUCA	0.103 ± 0.015	0.00695 ± 0.0039
GGAGACCAUACUAUACAACCUACUACGAGA	0.0759 ± 0.019	0.00579 ± 0.0027
GGAGACCAUACUAUACAACCCACUACCUCA	0.0223 ± 0.0041	0.0058 ± 0.0024
GGAGUGCAAACUAUACAACCUACUACCUCA	0.126 ± 0.012	0.00676 ± 0.0044
GGAGACGUUACUAUACUACCUACUACCUCA	0.169 ± 0.011	0.00494 ± 0.0024
GGAGUGGAUACUAUACAACCUACUACUCUCA	0.14 ± 0.012	0.00513 ± 0.0029
GGAGGGGAUACUAUACAACCUACUACCUCA	0.203 ± 0.0091	0.209 ± 0.067
GGAGACGAUACUAUACAACCAACAACCUCA	0.00726 ± 0.0036	0.00278 ± 0.0019
GGAGAGGCAUACUAUACAACCUACUACCUCA	0.177 ± 0.014	0.0477 ± 0.017
GGAGAGGAUACUAUACAACCUACUCCCUCA	0.0191 ± 0.006	0.00429 ± 0.0017
GGAGUGGAUAGUAUACAACCUACAACCUCA	0.0845 ± 0.011	0.00254 ± 0.0017
GGAGUGGAUAGUAUACAACCUACUUCCUCA	0.0138 ± 0.0048	0.00264 ± 0.0019
GGAGACGAUACUCUACAACCUACUACCUCA	0.176 ± 0.012	0.00744 ± 0.0035
GGAGACGAUACUAUACAACCUACUACCUCCA	0.214 ± 0.014	0.02 ± 0.0073
GGAGACCAUACUAUACAACCUACUACCUA	0.125 ± 0.016	0.0149 ± 0.0065
GGAGACCAUCUAUACAACCUACUACCUCA	0.112 ± 0.013	0.00903 ± 0.0054
GGAGACGAACUAUACAACCUACUACCUCA	0.138 ± 0.012	0.0112 ± 0.0057
GGAGUGGAUACUAAUACAACCUACUACCUCA	0.135 ± 0.0082	0.08 ± 0.032
GGAGAGGAUACUAUAGAACCUACUACCUGA	0.0217 ± 0.005	0.00264 ± 0.0017
GGAGACGAUACUAGUACAACCUACUACCUCA	0.153 ± 0.013	0.0047 ± 0.0025
GGAGAGGAUACUGAUACAACCUACUACCUCA	0.17 ± 0.014	0.00615 ± 0.0037
